From PubChem BioAssay (Tox21)
Values joined by “and” are separate entries in the source; they are usually repeats but may differ in a detail not shown here. Identical values can stand only once. Records with an inconclusive call do not appear. Where a call stands in place of a potency, no number is given. Active and inactive are the calls of the source. The call rests on the fitted dose curve.
Potency means the concentration at half of the fitted maximal effect.

The compounds below were run against Acetylcholinesterase (Homo sapiens) (UniProt P22303) (assay: Acetylcholinesterase (AChE) small molecule antagonists: colormetric cell-based qHTS assay (AID 1347395; further: nearly all actives have a fitted effect of over 30% in size)). Conditions: SH-SY5Y cells AChE activity, colorimetric (Ellman); series mostly up to 115 µM.
Chain of Acetylcholinesterase (Homo sapiens) (P22303 whole entry, looked up): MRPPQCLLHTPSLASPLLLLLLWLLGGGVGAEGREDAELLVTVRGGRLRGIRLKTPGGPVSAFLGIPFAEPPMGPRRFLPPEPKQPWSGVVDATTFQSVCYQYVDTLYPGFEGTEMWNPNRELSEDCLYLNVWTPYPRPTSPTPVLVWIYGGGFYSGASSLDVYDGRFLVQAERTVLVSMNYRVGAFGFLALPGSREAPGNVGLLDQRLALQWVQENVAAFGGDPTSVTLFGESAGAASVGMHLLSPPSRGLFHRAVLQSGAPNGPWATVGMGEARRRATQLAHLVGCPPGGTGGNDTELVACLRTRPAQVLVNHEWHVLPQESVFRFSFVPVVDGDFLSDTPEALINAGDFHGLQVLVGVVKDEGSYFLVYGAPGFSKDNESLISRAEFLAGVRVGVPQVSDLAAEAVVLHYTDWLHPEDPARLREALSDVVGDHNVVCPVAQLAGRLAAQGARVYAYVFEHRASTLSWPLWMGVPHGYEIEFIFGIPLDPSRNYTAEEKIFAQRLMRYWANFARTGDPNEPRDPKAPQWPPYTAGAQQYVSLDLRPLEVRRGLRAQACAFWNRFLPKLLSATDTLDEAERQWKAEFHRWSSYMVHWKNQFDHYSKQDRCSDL
Summary of the method: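 Cells (SH-SY5Y, 2,000 per well) are seeded and left overnight at 37 C. Compound is added for 30 min, then DTNB and acetylthiocholine for a further 90 min at 37 C before absorbance-based thiocholine detection.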
`CN(C)c1ccncc1` was tested, and the Potency was “inactive”.
For `CS(=O)(=O)CCNCc1ccc(-c2ccc3ncnc(Nc4ccc(OCc5cccc(F)c5)c(Cl)c4)c3c2)o1`, the Potency was “inactive”.
`O=P(O)(OCc1ccccc1)OCc1ccccc1` was tested, and the Potency was “inactive”.
For `CCOC(=O)COc1ccc2c(C)c(CCN(CC)CC)c(=O)oc2c1Cl`, the Potency was 13.8 µM (active).
`O=CCCCC=O` was tested, and the Potency was “inactive”.
In the case of `O=C(O)CNC(=O)c1ccc(CO)o1`, the Potency is reported as “inactive”.
With `CCN=C1C=CC(=C(c2ccc(N(CC)CC)cc2)c2ccc(N(CC)CC)cc2)c2ccccc21` the Potency was 62.9 µM (active).
For `CO[C@H]1O[C@H](CO)[C@@H](O)[C@H](O)[C@H]1O`, the Potency was “inactive”.
With `CC(=O)Oc1c(C)c(C)c2c(c1C)CC[C@@](C)(CCC[C@H](C)CCC[C@H](C)CCCC(C)C)O2` the Potency was “inactive”.
In the case of `CC(=O)Nc1ccc(S(=O)(=O)Nc2ccc([N+](=O)[O-])cc2)cc1`, the Potency is reported as “inactive”.
`CC(C)(C)N` was tested, and the Potency was “inactive”.
`CO[Si](OC)(OC)c1ccccc1` was tested, and the Potency was “inactive”.
For `C=C1[C@H]2CC[C@@H]3[C@H]2C(C)(C)CCC[C@]13C`, the Potency was “inactive”.
`OC[C@H]1O[C@@H](OCCc2ccc(O)cc2)[C@H](O)[C@@H](O)[C@@H]1O` was tested, and the Potency was “inactive”.
`CC(C)CCCCCCOC(=O)c1ccc(C(=O)OCCCCCCC(C)C)c(C(=O)OCCCCCCC(C)C)c1` was tested, and the Potency was “inactive”.
`CCc1nc(N)nc(N)c1-c1ccc(Cl)cc1` was tested, and the Potency was “inactive”.
In the case of `CC1(C)SC(C)(C)SC(C)(C)S1`, the Potency is reported as “inactive”.
For `CN1CCc2cccc3c2[C@H]1Cc1ccc(O)c(O)c1-3`, the Potency was 64 µM (active).
With `CC(C)(C)CCCCCCOC(=O)c1ccccc1C(=O)OCCCCCCC(C)(C)C` the Potency was “inactive”.
`C[Si](C)(C)O[Si](C)(C)C` was tested, and the Potency was “inactive”.
`Cc1c(O)cccc1O` was tested, and the Potency was “inactive”.
In the case of `CCOc1ccc(N=Nc2ccc(/C=C/c3ccc(N=Nc4ccc(OCC)cc4)cc3S(=O)(=O)O)c(S(=O)(=O)O)c2)cc1`, the Potency is reported as “inactive”.
With `C/C=C(\C)C(C)=O` the Potency was “inactive”.
With `NC(=O)c1ncn([C@@H]2O[C@H](CO)[C@@H](O)[C@H]2O)n1` the Potency was “inactive”.
With `OC1CCCc2ccccc21` (stereo not given) the Potency was “inactive”.
In the case of `NC(=O)NNC(N)=O`, the Potency is reported as “inactive”.
`CC1=CC(=O)CC(C)(C)C1` was tested, and the Potency was “inactive”.
For `Cc1cccc(C(C)(C)C)c1O`, the Potency was “inactive”.
For `CCCc1c(OCCCOc2ccc(OCC(=O)O)cc2)ccc(C(C)=O)c1O`, the Potency was “inactive”.
With `CCN[C@H]1C[C@H](C)S(=O)(=O)c2sc(S(N)(=O)=O)cc21` the Potency was “inactive”.
In the case of `CCN1CCCC1CN` (stereo not given), the Potency is reported as “inactive”.
In the case of `CCO[Si](CC)(OCC)OCC`, the Potency is reported as “inactive”.
For `C[C@@H]1CC(=O)NN=C1c1ccc(NN=C(C#N)C#N)cc1`, the Potency was “inactive”.
In the case of `Cc1ccc([N+](=O)[O-])c(N)c1`, the Potency is reported as “inactive”.
`CCOC(=O)CC1(C)OCC(C)O1` (stereo not given) was tested, and the Potency was “inactive”.
In the case of `O=C(O)c1c(Cl)ccc(Cl)c1Cl`, the Potency is reported as “inactive”.
In the case of `c1ccc2c(c1)Cc1ccccc1-2`, the Potency is reported as “inactive”.
`Nc1ccc(C(=O)N2CC3CC(CN(Cc4ccccc4)C3)C2)cc1` was tested, and the Potency was “inactive”.
`O=C(O)c1ccc(S(=O)(=O)N(Cl)Cl)cc1` was tested, and the Potency was “inactive”.
With `CC1=C(/C=C/C(C)=C/C=C/C(C)=C/C(=O)Nc2ccc(O)cc2)C(C)(C)CCC1` the Potency was “inactive”.

These compounds were tested against Acetylcholinesterase (Homo sapiens) (UniProt P22303) (assay: Acetylcholinesterase (AChE) small molecule antagonists: enzyme-based qHTS assay (AID 1347397; further: nearly all actives have a fitted effect of over 55% in size)). Conditions: Potency: AChE enzyme activity inhibition; outcome: AChE enzyme activity inhibition; series mostly up to 115 µM.
Summary of the method: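 First, recombinant human AChE (50 mU/mL as dispensed) received test compound or DMSO. Second, plates stood 30 min at room temperature. Third, DTNB and acetylthiocholine were added, followed by 10 min at room temperature and colorimetric detection.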
In the case of `CN(C)c1ccncc1`, the Potency is reported as “inactive”.
For `CS(=O)(=O)CCNCc1ccc(-c2ccc3ncnc(Nc4ccc(OCc5cccc(F)c5)c(Cl)c4)c3c2)o1`, the Potency was “inactive”.
With `O=P(O)(OCc1ccccc1)OCc1ccccc1` the Potency was “inactive”.
For `CCOC(=O)COc1ccc2c(C)c(CCN(CC)CC)c(=O)oc2c1Cl`, the Potency was 15.5 µM (active).
`O=CCCCC=O` was tested, and the Potency was “inactive”.
`O=C(O)CNC(=O)c1ccc(CO)o1` was tested, and the Potency was “inactive”.
With `CCN=C1C=CC(=C(c2ccc(N(CC)CC)cc2)c2ccc(N(CC)CC)cc2)c2ccccc21` the Potency was 19.9 µM (active).
For `CO[C@H]1O[C@H](CO)[C@@H](O)[C@H](O)[C@H]1O`, the Potency was “inactive”.
In the case of `CC(=O)Oc1c(C)c(C)c2c(c1C)CC[C@@](C)(CCC[C@H](C)CCC[C@H](C)CCCC(C)C)O2`, the Potency is reported as “inactive”.
In the case of `CC(=O)Nc1ccc(S(=O)(=O)Nc2ccc([N+](=O)[O-])cc2)cc1`, the Potency is reported as “inactive”.
In the case of `CC(C)(C)N`, the Potency is reported as “inactive”.
`CO[Si](OC)(OC)c1ccccc1` was tested, and the Potency was “inactive”.
For `C=C1[C@H]2CC[C@@H]3[C@H]2C(C)(C)CCC[C@]13C`, the Potency was “inactive”.
`OC[C@H]1O[C@@H](OCCc2ccc(O)cc2)[C@H](O)[C@@H](O)[C@@H]1O` was tested, and the Potency was “inactive”.
For `CC(C)CCCCCCOC(=O)c1ccc(C(=O)OCCCCCCC(C)C)c(C(=O)OCCCCCCC(C)C)c1`, the Potency was “inactive”.
With `CCc1nc(N)nc(N)c1-c1ccc(Cl)cc1` the Potency was “inactive”.
In the case of `CC1(C)SC(C)(C)SC(C)(C)S1`, the Potency is reported as “inactive”.
`CN1CCc2cccc3c2[C@H]1Cc1ccc(O)c(O)c1-3` was tested, and the Potency was 40.4 µM (active) and 21.1 µM (active).
With `CC(C)(C)CCCCCCOC(=O)c1ccccc1C(=O)OCCCCCCC(C)(C)C` the Potency was “inactive”.
In the case of `C[Si](C)(C)O[Si](C)(C)C`, the Potency is reported as “inactive”.
`Cc1c(O)cccc1O` was tested, and the Potency was “inactive”.
With `CCOc1ccc(N=Nc2ccc(/C=C/c3ccc(N=Nc4ccc(OCC)cc4)cc3S(=O)(=O)O)c(S(=O)(=O)O)c2)cc1` the Potency was “inactive”.
In the case of `C/C=C(\C)C(C)=O`, the Potency is reported as “inactive”.
For `NC(=O)c1ncn([C@@H]2O[C@H](CO)[C@@H](O)[C@H]2O)n1`, the Potency was “inactive”.
With `OC1CCCc2ccccc21` (stereo not given) the Potency was “inactive”.
In the case of `NC(=O)NNC(N)=O`, the Potency is reported as “inactive”.
With `CC1=CC(=O)CC(C)(C)C1` the Potency was “inactive”.
For `Cc1cccc(C(C)(C)C)c1O`, the Potency was “inactive”.
`CCCc1c(OCCCOc2ccc(OCC(=O)O)cc2)ccc(C(C)=O)c1O` was tested, and the Potency was “inactive”.
`CCN[C@H]1C[C@H](C)S(=O)(=O)c2sc(S(N)(=O)=O)cc21` was tested, and the Potency was “inactive”.
For `CCN1CCCC1CN` (stereo not given), the Potency was “inactive”.
With `CCO[Si](CC)(OCC)OCC` the Potency was “inactive”.
With `C[C@@H]1CC(=O)NN=C1c1ccc(NN=C(C#N)C#N)cc1` the Potency was “inactive”.
In the case of `Cc1ccc([N+](=O)[O-])c(N)c1`, the Potency is reported as “inactive”.
`CCOC(=O)CC1(C)OCC(C)O1` (stereo not given) was tested, and the Potency was “inactive”.
With `O=C(O)c1c(Cl)ccc(Cl)c1Cl` the Potency was “inactive”.
In the case of `c1ccc2c(c1)Cc1ccccc1-2`, the Potency is reported as “inactive”.
With `Nc1ccc(C(=O)N2CC3CC(CN(Cc4ccccc4)C3)C2)cc1` the Potency was “inactive”.
In the case of `O=C(O)c1ccc(S(=O)(=O)N(Cl)Cl)cc1`, the Potency is reported as “inactive”.
In the case of `CC1=C(/C=C/C(C)=C/C=C/C(C)=C/C(=O)Nc2ccc(O)cc2)C(C)(C)CCC1`, the Potency is reported as “inactive”.
